Several values for one entry are separate records, joined by “and”; a condition that tells them apart may be missing. Equal entries are not always repeated. Activity calls are given as the source filed them.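 How the source made its calls, unless noted: active means mean z-score across replicates of 1.96 or higher in either the MELAS or the Rieske mutant cell line; inactive means the rest.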
How the values were obtained:
[1] = liver-stage malaria parasite growth inhibition, primary screen, cell-based, HepG2, luciferase luminescence, HepG2 viability (AID 624349; in the data active means parasite load remaining mostly below about 12%, no sharp cut-off; inactive means mostly above about 10%;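 further: 100% = mean of DMSO negative control wells on the same plate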); conditions: P. berghei liver stage in HepG2, luciferase luminescence, concentration not given here; parasite load remaining: stronger effect = lower value; viability: measured here: HepG2 viability without parasites
[2] = sensitizers of A549 cells to miR-34 induction, primary screen, imaging, A549 dox-inducible miR-34, nuclei and caspase counts (AID 1347080;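 active means compounds whose cell count with miR-34 switched on is under 0.7 times the count with it off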); conditions: A549 miR-34 inducible, Hoechst nuclei count, 48 h
[3] = survival rescue of mitochondrial mutant cells in low glucose, primary screen, MELAS cybrids, Rieske KO mouse fibroblasts, CellTiter-Glo (AID 1508586);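 further: z relative to plate mean and SD of compound and empty wells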
[4] = molecular target: NAD(+) hydrolase SARM1 (Homo sapiens) (UniProt Q6SZW1); test: SARM1 TIR NADase inhibitors, cell lysate, NAD-Glo luminescence (AID 1508614;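 active means compound whose remaining NAD level is above about 45 nM, limit read from the data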); conditions: SAM-TIR HEK293T lysate NADase, at 1 µM, stronger effect = higher value
Chain of NAD(+) hydrolase SARM1 (Homo sapiens) (Q6SZW1 whole entry, looked up): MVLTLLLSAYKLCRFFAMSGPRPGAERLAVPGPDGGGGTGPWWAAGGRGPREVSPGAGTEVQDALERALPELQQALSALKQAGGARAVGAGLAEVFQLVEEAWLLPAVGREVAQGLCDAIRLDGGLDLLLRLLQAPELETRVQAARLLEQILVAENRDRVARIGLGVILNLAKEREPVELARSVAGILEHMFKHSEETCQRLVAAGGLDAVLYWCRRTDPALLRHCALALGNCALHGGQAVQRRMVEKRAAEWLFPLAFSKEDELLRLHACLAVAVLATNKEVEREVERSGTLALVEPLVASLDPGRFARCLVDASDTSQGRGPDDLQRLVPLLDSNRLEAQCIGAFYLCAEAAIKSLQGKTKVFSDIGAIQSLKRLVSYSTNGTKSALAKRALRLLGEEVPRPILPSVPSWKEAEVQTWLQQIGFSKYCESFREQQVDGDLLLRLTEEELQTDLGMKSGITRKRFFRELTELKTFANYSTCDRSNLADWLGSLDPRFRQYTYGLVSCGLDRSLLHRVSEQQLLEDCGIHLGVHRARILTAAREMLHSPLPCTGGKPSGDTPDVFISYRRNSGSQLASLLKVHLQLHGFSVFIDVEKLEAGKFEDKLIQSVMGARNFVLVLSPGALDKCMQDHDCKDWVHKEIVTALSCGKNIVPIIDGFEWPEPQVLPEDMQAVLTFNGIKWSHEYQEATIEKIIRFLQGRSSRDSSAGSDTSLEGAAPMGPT

[5] = viability rescue of complex I mutant cybrids, primary screen, cell-based, galactose medium, ATP luminescence (AID 1645843;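 active means z-score of at least 1.8 in each of two replicates, scored against plate mean and spread of sample wells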;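 further: positive z means more ATP and so rescue of galactose-driven cybrid death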); conditions: complex I mutant cybrid cells, 72 h, stronger effect = higher value
[6] = stronger effect = lower value, cell number ratio, induced over uninduced
[7] = measured here: relative caspase fold change +Dox/-Dox
[8] = measured here: total cells with miR-34 induction, stronger effect = lower value
[9] = measured here: total cells without miR-34 induction
[10] = MELAS cybrid survival, CellTiter-Glo 48 h, stronger effect = higher value
[11] = Rieske KO mouse fibroblast survival, CellTiter-Glo 72 h

| SMILES | parasite load remaining [1] | viability [1] | fold change [2, 6] | fold change [2, 7] | cell count [2, 8] | cell count [2, 9] | z-score [3, 10] | z-score [3, 11] | remaining NAD [4] | z-score [5] |
| --- | --- | --- | --- | --- | --- | --- | --- | --- | --- | --- |
| NCc1ccccc1CC(=O)N[C@@H]1C(=O)N2C(C(=O)O)=C(CSc3nnnn3CC(=O)O)CS[C@H]12 | 167% (inactive) and 62% (inactive) | 121% and 87.5% | 0.949 (inactive) | 1.15 | 8230 | 8670 | 0.404 (inactive) | -0.0556 | 10 nM (inactive) |  |
| Cc1ccc(-c2noc([C@@]34CC[C@@](C)(C(=O)O3)C4(C)C)n2)cc1Cl |  |  | 0.896 (inactive) | 1.34 | 8140 | 9090 | -0.00199 (inactive) | -1.05 |  | -0.54 (inactive) |
| CO[C@@]1(NC(=O)C2SC(=C(C(N)=O)C(=O)O)S2)C(=O)N2C(C(=O)O)=C(CSc3nnnn3C)CS[C@@H]21 (some centres not stated) | 165% (inactive) and 73.4% (inactive) | 107% and 73.9% | 0.873 (inactive) | 1.71 | 8700 | 9980 | -0.492 (inactive) | -0.132 | 10 nM (inactive) |  |
| Cc1nc2cc(C(=O)N(C)Cc3cc(-c4cccnc4)no3)ccc2s1 |  |  | 0.86 (inactive) | 2.36 | 6380 | 7420 | -0.957 (inactive) | -0.223 |  | -0.55 (inactive) |
| C[C@@H]1CCC[C@H](C)N1NC(=O)c1ccc(Cl)c(S(N)(=O)=O)c1 | 123% (inactive) and 80.9% (inactive) | 112% and 106% | 0.884 (inactive) and 0.878 (inactive) | 1.72 and 1.06 | 9180 and 9670 | 10400 and 11000 | 0.52 (inactive) and -0.675 (inactive) | -0.0626 and -0.387 |  | 0.85 (inactive) |
| CC(C)[N+]1(C)[C@@H]2CC[C@H]1CC(OC(=O)C(CO)c1ccccc1)C2 (some centres not stated) | 74.8% (inactive) | 106% | 0.879 (inactive) | 1.21 | 10100 | 11500 | -0.791 (inactive) | -0.158 | 10 nM (inactive) | 0.555 (inactive) |
| Nc1nc2cc(C(=O)N3CCN(C(=O)c4ccco4)CC3)ccc2s1 |  |  | 0.879 (inactive) | 1.74 | 8870 | 10100 | -0.277 (inactive) | -0.24 |  | -0.565 (inactive) |
| CC(C)(O/N=C(\C(=O)N[C@@H]1C(=O)N2C(C(=O)[O-])=C(C[n+]3ccccc3)CS[C@H]12)c1csc(N)n1)C(=O)O | 53.2% (inactive) and 19.3% (inactive) | 114% and 70% | 0.844 (inactive) and 0.909 (inactive) | 1.51 and 1.02 | 8430 and 9490 | 9990 and 10400 | -0.0556 (inactive) and 0.494 (inactive) | -0.289 and -0.00761 | 10 nM (inactive) | 0.025 (inactive) |
| O=C(O)C=Cc1ccccc1O |  |  | 0.911 (inactive) | 0.83 | 8740 | 9590 | 0.0698 (inactive) | 0.0548 |  | 0.245 (inactive) |
| O=C(CC(=O)C(F)(F)F)c1cccs1 |  |  | 0.883 (inactive) | 0.164 | 8190 | 9270 | -1.06 (inactive) | 0.275 |  | -0.485 (inactive) |

From PubChem BioAssay
